# Experimental data from the supplement of paper PMC10849652.
# About 8,800 targets were measured; listed, in parts, are those with a hit and a random draw of the rest. About 0.5% of all pairs of compound and target were hits. A number with no mark means an inactive call.
# Key:
# Experiment in all cases: log2 fold change, soluble protein after heating vs DMSO (PISA); higher = thermal stabilisation; K562 lysate, 10 uM; active = over 0.2 and 3.5 SD of the protein, either way, in both replicates (recomputed)
# ibrutinib = compound: C=CC(=O)N1CCC[C@@H](n2nc(-c3ccc(Oc4ccccc4)cc3)c3c(N)ncnc32)C1 [ibrutinib]
# Outline: (§1)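 Following dounce homogenisation of K562 pellets in PBS pH 7.4 with 1 mM MgCl2, crude extract at 1 mg/mL protein was incubated for 30 min with 10 μM compound. Aliquots were then heated for 3 min over 48°C-58°C and pooled, NP-40 was added to 0.5% at 4°C, and soluble protein was recovered as the supernatant at 21,000xg for 90 min. Channel-sum-equalised TMTpro 16plex LC-MS/MS quantified this protein. Each value, from duplicates, is a log-two fold change in thermal stability relative to solvent controls.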
# [1] = compound: CC(=O)c1cnc2ccc(-c3cc(Cl)c(O)c(Cl)c3)nc2c1N[C@H]1CC[C@H](CN(C)C)CC1
# Outline: as §1
# ralimetinib = compound: CC(C)(C)Cn1c(N)nc2ccc(-c3[nH]c(C(C)(C)C)nc3-c3ccc(F)cc3)nc21 [ralimetinib]
# Outline: as §1
# [2] = compound: CC(C)(O)CC(=O)NCCn1ccc2ncnc(Nc3ccc(Oc4cccc(C(F)(F)F)c4)c(Cl)c3)c21
# Outline: as §1
# [3] = compound: CC(C)C1=C2N=C(C=C(N2N=C1)NCC3=CC=CC=C3)NCCCCCCN
# Outline: as §1
# [4] = compound: CC1=C(C(CC(=O)N1)C2=CC=C(C=C2)C(F)(F)F)C(=O)NC3=C(C=C4C(=C3)C=NN4)F
# Outline: as §1
# [5] = compound: CC1=C(C2=C(C=C1)C(=O)C3=CC=CC=C3N2CCCN)C
# Outline: as §1
# [6] = compound: CC1=C(C=C(C=C1)NC(=O)C2=CC(=CC=C2)C(C)(C)C#N)NC3=CC4=C(C=C3)N=CN(C4=O)C
# Outline: as §1
# [7] = compound: CC1=C(C=C(C=C1)NC(=O)C2=CC(=CC=C2)N(C)C)NC(=O)C3=CC=C(C=C3)O
# Outline: as §1
# [8] = compound: CC1=CC=C(C=C1)SC2=C3C=C(SC3=CN=C2)C(=O)N
# Outline: as §1
# Chain of UniProt P03928 (P03928 whole entry, looked up): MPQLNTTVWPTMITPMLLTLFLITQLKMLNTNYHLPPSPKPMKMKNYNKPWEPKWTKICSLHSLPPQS
# Chain of UniProt Q9Y5B6 (Q9Y5B6 whole entry, looked up): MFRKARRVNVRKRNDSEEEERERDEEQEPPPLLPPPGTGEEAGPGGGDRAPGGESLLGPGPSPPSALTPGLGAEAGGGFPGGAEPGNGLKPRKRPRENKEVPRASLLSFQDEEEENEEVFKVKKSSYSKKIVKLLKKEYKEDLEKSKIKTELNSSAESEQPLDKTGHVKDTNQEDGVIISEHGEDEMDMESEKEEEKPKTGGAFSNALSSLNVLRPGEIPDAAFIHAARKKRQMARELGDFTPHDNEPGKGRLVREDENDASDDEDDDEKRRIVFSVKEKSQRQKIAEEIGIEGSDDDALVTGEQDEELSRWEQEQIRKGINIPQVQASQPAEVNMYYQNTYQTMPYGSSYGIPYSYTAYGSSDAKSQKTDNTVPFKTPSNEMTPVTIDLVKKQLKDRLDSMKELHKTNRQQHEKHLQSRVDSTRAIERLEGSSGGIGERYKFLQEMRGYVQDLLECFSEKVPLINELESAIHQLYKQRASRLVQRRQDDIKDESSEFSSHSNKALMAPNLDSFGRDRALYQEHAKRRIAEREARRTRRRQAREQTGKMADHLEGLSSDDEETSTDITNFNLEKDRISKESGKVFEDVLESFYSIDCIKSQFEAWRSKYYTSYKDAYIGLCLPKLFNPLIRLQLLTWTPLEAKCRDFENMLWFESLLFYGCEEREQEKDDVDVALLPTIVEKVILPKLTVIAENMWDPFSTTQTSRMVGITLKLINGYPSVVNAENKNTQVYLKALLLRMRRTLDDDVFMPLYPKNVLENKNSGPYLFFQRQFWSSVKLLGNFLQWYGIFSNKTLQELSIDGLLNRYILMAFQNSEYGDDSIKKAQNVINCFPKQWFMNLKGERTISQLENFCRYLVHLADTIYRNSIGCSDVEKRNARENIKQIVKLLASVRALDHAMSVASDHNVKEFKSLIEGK
# Chain of UniProt Q9BPZ3 (Q9BPZ3 whole entry, looked up): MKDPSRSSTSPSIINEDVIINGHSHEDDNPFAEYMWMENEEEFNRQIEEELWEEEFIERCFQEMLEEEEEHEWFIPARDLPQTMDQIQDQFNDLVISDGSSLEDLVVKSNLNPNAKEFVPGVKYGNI
# Chain of UniProt Q5TEU4 (Q5TEU4 whole entry, looked up): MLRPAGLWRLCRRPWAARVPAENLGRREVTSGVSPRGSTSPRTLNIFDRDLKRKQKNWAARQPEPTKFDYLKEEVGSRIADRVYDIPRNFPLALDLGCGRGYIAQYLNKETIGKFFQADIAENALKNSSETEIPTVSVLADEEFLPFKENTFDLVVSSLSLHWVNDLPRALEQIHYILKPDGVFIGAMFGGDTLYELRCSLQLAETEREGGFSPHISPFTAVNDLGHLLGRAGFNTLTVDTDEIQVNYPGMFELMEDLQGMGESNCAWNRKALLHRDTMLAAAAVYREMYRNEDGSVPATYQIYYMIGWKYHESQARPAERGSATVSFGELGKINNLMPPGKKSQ
# Chain of UniProt P48552 (P48552 whole entry, looked up): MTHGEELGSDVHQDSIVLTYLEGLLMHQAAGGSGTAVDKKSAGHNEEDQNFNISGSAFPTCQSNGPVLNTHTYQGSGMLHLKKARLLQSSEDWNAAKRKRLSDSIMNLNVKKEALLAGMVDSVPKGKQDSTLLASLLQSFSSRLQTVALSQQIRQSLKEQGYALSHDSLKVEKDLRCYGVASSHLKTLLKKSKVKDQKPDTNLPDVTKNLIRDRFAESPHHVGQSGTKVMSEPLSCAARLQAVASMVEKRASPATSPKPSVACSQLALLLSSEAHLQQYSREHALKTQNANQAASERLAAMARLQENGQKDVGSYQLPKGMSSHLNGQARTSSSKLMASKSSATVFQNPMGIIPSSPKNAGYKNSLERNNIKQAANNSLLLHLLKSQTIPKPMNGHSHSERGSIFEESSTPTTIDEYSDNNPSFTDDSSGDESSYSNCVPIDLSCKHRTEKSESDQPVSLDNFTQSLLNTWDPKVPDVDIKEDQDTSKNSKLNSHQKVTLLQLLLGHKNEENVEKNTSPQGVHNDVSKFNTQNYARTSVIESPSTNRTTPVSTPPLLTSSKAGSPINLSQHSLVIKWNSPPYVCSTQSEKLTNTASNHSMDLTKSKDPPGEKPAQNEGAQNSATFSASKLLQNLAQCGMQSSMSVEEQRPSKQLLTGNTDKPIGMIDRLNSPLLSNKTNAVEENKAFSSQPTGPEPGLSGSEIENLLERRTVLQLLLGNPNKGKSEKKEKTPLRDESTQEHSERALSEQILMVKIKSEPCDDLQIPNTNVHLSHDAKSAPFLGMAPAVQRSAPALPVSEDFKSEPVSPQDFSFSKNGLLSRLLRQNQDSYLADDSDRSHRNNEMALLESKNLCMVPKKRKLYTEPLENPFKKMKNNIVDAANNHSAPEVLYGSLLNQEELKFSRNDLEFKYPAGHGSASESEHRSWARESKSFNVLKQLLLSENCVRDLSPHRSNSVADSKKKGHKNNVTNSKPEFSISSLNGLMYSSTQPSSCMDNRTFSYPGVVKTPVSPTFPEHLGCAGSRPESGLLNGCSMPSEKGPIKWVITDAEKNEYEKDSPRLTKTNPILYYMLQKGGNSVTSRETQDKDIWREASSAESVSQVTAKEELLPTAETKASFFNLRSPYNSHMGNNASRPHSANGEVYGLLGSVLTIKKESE
# Chain of UniProt Q9BWT3 (Q9BWT3 whole entry, looked up): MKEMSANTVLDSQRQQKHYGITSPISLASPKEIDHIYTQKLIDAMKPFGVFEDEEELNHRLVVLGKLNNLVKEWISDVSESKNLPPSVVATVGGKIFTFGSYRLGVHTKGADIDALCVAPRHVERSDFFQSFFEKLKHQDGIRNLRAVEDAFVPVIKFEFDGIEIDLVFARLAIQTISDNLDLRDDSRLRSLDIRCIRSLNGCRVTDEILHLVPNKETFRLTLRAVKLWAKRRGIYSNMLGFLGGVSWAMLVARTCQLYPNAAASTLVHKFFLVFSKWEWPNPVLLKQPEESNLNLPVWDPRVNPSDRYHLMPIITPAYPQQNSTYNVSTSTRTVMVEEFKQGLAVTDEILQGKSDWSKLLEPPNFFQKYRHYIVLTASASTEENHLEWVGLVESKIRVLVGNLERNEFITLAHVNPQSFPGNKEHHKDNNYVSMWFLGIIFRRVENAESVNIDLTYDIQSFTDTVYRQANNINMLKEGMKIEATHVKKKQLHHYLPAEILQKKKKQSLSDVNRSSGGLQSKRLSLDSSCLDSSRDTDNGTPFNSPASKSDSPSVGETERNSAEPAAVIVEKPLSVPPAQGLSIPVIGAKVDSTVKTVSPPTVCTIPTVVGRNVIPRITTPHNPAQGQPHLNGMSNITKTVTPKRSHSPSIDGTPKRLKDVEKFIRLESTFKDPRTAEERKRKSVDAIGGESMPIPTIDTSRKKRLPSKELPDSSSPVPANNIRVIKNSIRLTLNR
# Chain of UniProt P53370 (P53370 whole entry, looked up): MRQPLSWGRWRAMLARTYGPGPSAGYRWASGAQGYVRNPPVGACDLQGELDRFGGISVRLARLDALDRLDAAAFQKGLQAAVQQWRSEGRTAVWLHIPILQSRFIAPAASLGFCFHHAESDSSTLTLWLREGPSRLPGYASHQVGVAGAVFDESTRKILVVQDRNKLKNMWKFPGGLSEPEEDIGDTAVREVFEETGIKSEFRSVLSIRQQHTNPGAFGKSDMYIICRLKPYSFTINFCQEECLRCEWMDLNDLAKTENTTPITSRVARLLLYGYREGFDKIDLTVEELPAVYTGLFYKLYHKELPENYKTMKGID
# Chain of UniProt O75607 (O75607 whole entry, looked up): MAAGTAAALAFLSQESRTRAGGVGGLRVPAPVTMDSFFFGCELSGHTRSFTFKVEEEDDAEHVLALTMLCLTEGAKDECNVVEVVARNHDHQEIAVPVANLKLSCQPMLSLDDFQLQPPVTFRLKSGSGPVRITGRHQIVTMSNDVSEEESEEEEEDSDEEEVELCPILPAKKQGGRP
# Chain of UniProt Q9NZJ9 (Q9NZJ9 whole entry, looked up): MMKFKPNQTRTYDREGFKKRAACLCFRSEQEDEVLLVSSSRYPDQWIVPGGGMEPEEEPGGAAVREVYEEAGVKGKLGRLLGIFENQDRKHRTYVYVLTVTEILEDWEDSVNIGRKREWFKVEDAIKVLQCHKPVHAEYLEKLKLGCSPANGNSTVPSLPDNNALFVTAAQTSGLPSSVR
# Chain of UniProt Q9UK39 (Q9UK39 whole entry, looked up): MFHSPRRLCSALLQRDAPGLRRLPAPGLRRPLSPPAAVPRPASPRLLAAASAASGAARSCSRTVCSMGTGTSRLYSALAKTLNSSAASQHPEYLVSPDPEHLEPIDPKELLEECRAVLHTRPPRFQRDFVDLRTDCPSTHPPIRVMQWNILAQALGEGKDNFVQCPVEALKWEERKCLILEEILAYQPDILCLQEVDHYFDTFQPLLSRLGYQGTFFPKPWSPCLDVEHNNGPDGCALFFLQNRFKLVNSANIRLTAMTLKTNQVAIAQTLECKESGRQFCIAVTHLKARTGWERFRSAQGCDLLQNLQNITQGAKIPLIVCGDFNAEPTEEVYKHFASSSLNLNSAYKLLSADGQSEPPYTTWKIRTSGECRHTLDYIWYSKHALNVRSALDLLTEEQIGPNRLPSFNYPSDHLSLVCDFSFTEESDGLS
# Chain of UniProt Q15843 (Q15843 whole entry, looked up): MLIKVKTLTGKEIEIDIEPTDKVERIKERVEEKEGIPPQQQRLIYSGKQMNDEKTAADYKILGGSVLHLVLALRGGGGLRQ
# Chain of UniProt Q5JRK9 (Q5JRK9 whole entry, looked up): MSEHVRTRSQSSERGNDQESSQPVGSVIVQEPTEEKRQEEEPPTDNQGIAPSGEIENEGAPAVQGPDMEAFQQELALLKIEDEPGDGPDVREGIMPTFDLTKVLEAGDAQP
# Chain of UniProt Q15102 (Q15102 whole entry, looked up): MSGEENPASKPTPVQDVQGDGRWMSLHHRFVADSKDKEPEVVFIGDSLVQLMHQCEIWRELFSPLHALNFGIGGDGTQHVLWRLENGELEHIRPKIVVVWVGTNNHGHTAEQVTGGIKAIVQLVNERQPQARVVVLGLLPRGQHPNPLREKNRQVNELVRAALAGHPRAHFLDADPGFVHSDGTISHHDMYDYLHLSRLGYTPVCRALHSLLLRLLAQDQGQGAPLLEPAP
Target,log2 fold change (ibrutinib),log2 fold change [1],log2 fold change (ralimetinib),log2 fold change [2],log2 fold change [3],log2 fold change [4],log2 fold change [5],log2 fold change [6],log2 fold change [7],log2 fold change [8]
NFKBIE (UniProt O00221),-0.018,0.054,-0.008,-0.059,-0.05,0.015,-0.044,0.027,0.05,0.018
ORC2 (UniProt Q13416),0.012,-0.011,0.044,0.032,-0.014,0.016,-0.089,-0.005,-0.014,0.021
NBEAL2 (UniProt Q6ZNJ1),-0.048,0.011,0.023,-0.047,0.003,0.036,-0.011,0.047,0.06,-0.013
NT5DC2 isoform 2 (UniProt Q9H857),0,-0.066,-0.015,-0.026,0,-0.002,-0.015,0.008,0.04,-0.025
MYO1C (UniProt O00159),0.037,0.031,0.075,-0.032,-0.009,-0.03,0.017,-0.292 (active),0.021,0.06
MSH3 (UniProt P20585),0,-0.017,0.024,-0.037,-0.039,0.023,-0.025,-0.018,-0.007,-0.005
PAXBP1 (UniProt Q9Y5B6),-0.004,0.019,0.027,-0.015,0.006,-0.024,0.007,-0.007,0.077,0.032
NFIC (UniProt P08651),-0.019,0.014,0.009,-0.058,0.235,-0.038,-0.044,0.049,0.04,-0.082
MSH6 (UniProt P52701),0.001,0.022,0.024,0.003,0.027,-0.01,-0.01,-0.002,0.057,0.003
ORC3 isoform 2 (UniProt Q9UBD5),-0.034,0.007,0.034,-0.05,0.008,0.048,-0.036,0.003,0.029,-0.012
PAFAH1B3 (UniProt Q15102),0.073,-0.004,0.003,-0.01,0.015,-0.026,0.014,-0.002,0.02,0.006
OARD1 (UniProt Q9Y530),-0.013,0.003,0.003,0.002,-0.01,-0.027,-0.046,0.032,0.035,0.011
NPM3 (UniProt O75607),0.038,0.03,0.029,-0.077,0.018,0.048,-0.03,0.069,0.018,-0.037
NCAPD3 (UniProt P42695),0.001,-0.017,0.043,-0.019,-0.008,0.007,-0.024,-0.012,0.036,-0.012
PAIP2 (UniProt Q9BPZ3),0.145,0.012,-0.05,-0.006,0.006,0.015,0.028,0.01,-0.003,-0.008
NEDD8 (UniProt Q15843),0.059,-0.013,-0.001,0,0.011,-0.01,0.005,0.077,0.025,-0.029
NUP93 (UniProt Q8N1F7),-0.013,0.007,0.036,-0.015,0,0.027,0.019,-0.029,0.036,0
NPTN (UniProt Q9Y639),0.069,0.026,0.042,-0.009,0.007,-0.02,-0.015,0.038,0.004,-0.046
NMT1 (UniProt P30419),-0.045,0.005,-0.001,0.014,0.022,-0.011,-0.009,-0.01,0.017,0.001

Target,log2 fold change (ibrutinib),log2 fold change [1],log2 fold change (ralimetinib),log2 fold change [2],log2 fold change [3],log2 fold change [4],log2 fold change [5],log2 fold change [6],log2 fold change [7],log2 fold change [8]
NUDT4 isoform 2 (UniProt Q9NZJ9),-0.006,0.002,0.035,-0.044,-0.006,0.016,-0.054,0.034,0.024,-0.024
NARS2 (UniProt Q96I59),0.01,0.009,0.009,0.003,-0.001,0.017,-0.024,-0.007,0.045,0.038
NPLOC4 (UniProt I3L3I1),-0.022,–,–,–,–,–,-0.169,0.447,–,–
MTHFD1 (UniProt V9GZ32),–,0.045,–,–,–,-0.18,–,–,–,0.088
PAGE2B (UniProt Q5JRK9),–,-0.049,-0.024,-0.032,-0.054,0.023,0.044,-0.003,0.238,0.022
NRIP1 (UniProt P48552),-0.018,-0.055,-0.05,-0.165,-0.007,0.093,-0.217,0.175,-0.005,-0.102
MYBL2 (UniProt P10244),–,–,0,0.02,-0.008,–,0.057,0.048,-0.013,–
MYLK (UniProt Q15746),0.099,0.226,–,–,–,0.061,–,0.228,–,0.004
NUMB isoform 2 (UniProt P49757),–,–,0.059,0.12,–,0.154,-0.245,–,-0.062,–
OSBPL6 isoform 5 (UniProt Q9BZF3),0.118,-0.031,0.23,-0.042,0.098,-0.032,0.016,0.015,-0.013,0.01
PBK (UniProt Q96KB5),0.006,-0.007,0.005,-0.005,0.029,-0.008,0.015,0.006,-0.013,0.019
MXRA7 (UniProt P84157),–,-0.234,0.108,0.027,-0.057,-0.074,0.024,0.021,0.045,-0.023
NOCT (UniProt Q9UK39),–,0.001,0.068,-0.06,0.014,0.004,0.114,-0.012,-0.066,0.064
NUDT5 (UniProt C9JYY9),–,–,–,–,-0.111,-0.05,–,–,–,–
NSA2 (UniProt O95478),0.154,0.068,0.012,0.082,0.01,-0.043,0.223,–,-0.155,-0.027
NFATC4 isoform 2 (UniProt Q14934),-0.053,-0.075,–,–,–,-0.067,-0.057,0.125,–,-0.063
NTMT1 (UniProt S4R338),–,-0.182,–,–,–,–,–,–,–,0.058
NUP160 (UniProt Q12769),0.063,-0.007,0.062,0.017,-0.021,0.01,0.005,0.012,-0.021,0.001
NUB1 isoform 2 (UniProt Q9Y5A7),–,–,–,–,–,–,–,0.075,–,–

Target,log2 fold change (ibrutinib),log2 fold change [1],log2 fold change (ralimetinib),log2 fold change [2],log2 fold change [3],log2 fold change [4],log2 fold change [5],log2 fold change [6],log2 fold change [7],log2 fold change [8]
NR2C2 isoform 2 (UniProt P49116),0.069,-0.081,0.014,0,-0.03,–,-0.064,0.044,-0.019,-0.086
PAGE4 (UniProt O60829),0.056,-0.029,0.028,-0.077,0.072,–,-0.014,0.04,0.078,0.004
ORC3 (UniProt Q9UBD5),–,0.161,–,–,–,-0.007,–,–,–,0.03
NSUN7 (UniProt Q8NE18),0.076,-0.025,0.168,-0.137,0.042,–,–,0.102,-0.009,-0.017
NUB1 (UniProt H7C5N1),–,–,0.133,-0.146,–,–,–,–,-0.131,–
NFAT5 isoform 4 (UniProt O94916),-0.016,–,–,–,–,–,–,0.088,–,–
MUC5AC (UniProt P98088),–,–,-0.067,0.06,–,1.44,–,–,0.041,–
PAPOLG (UniProt Q9BWT3),–,–,0.01,-0.071,-0.19,-0.089,0.012,-0.028,-0.092,–
MT-ATP8 (UniProt P03928),-0.035,-0.052,0.005,-0.109,-0.087,-0.082,–,0.153,0.047,0.104
OSBPL1A (UniProt Q9BXW6),0.019,-0.002,–,–,0.116,0.152,-0.069,0.012,–,-0.028
NDUFAF5 (UniProt Q5TEU4),-0.007,0.021,-0.011,-0.008,-0.029,–,0.043,0.076,-0.026,-0.048
MYO10 (UniProt Q9HD67),-0.059,–,-0.136,-0.385,0.035,-0.078,–,-0.001,0.042,–
MYH6 (UniProt P13533),0.793 (active),-0.017,0.045,-0.157,0.01,–,–,0.047,-0.081,-0.172
NEXN (UniProt Q0ZGT2),0.173,-0.008,0.257,0.057,0.066,-0.012,-0.065,–,0.101,-0.017
P2RY1 (UniProt P47900),-0.026,0.102,-0.045,-0.107,-0.322,–,0.064,–,-0.009,0.058
PANK2 (UniProt Q9BZ23),-0.056,0.001,-0.069,-0.047,–,-0.073,-0.126,-0.046,-0.002,0.023
PARD3B (UniProt Q8TEW8),–,–,–,–,0.091,–,0.071,–,–,–
NAA16 (UniProt Q6N069),-0.047,0.097,-0.179,0.085,–,0.092,0.105,–,0.147,0.062
NUDT6 (UniProt P53370),–,–,0.065,-0.033,0.054,–,0.169,0.011,-0.042,–
